MITF act – activators of MITF-driven TRPM1 promoter reporter, primary screen, cell-based, SK-MEL-5, luciferase, single point | SK-MEL-5 TRPM1-promoter luciferase, 24 h; % of positive control, neutral wells = 0 | AID 588334, 2011 | activation, % at 12.5 µM | actives 0.75% (n = 300,000);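 active = mean activation of at least 80% with every replicate also reaching 80%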;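 note: 0% = neutral control wells and 100% = parthenolide positive control wells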
LGR2 antag – inhibitors of bursicon-induced LGR2 CRE-luciferase signal, primary screen, cell-based, HEK293, CRE-luciferase reporter, bursicon stimulation. Drosophila bursicon receptor LGR2 (rickets). AID 720647, 2013. inhibition, % at 9.99 µM. actives 0.35% (n = 380,000). bursicon-stimulated, 4 h;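 active = drop in luminescence signal, shown as inhibition above about 50% in the replicate tests, limit read from the data, passing the limit was not always enough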;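 note: agonist challenge used bursicon conditioned medium at about half maximal strength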
TWEAK-Fn14 inh – inhibitors of TWEAK-Fn14 signaling, primary screen, luciferase reporter cells, uHTS. TWEAK-stimulated Fn14 reporter cells, luciferase luminescence, 8 h. inhibition, % at 10 µM. actives 2% (n = 360,000). AID 1159606, 2016; in the data active = inhibition above about 50%
EBV LMP1 NFkB – EBV LMP1-driven NF-kappaB luciferase reporter inhibitors, primary screen, cell-based, luminescence, single point; actives 0.69% (n = 350,000); inhibition, % at 12.5 µM; LMP1-induced NF-kappaB luciferase reporter cells; in the data active = inhibition above about 41%;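 note: 0% = neutral control wells and 100% = reference inhibitor control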
MITF TRPM1 inh – inhibitors of MITF-dependent TRPM1 promoter reporter, primary screen, cell-based, SK-MEL-5, single point, luciferase; SK-MEL-5 TRPM1 promoter luciferase, 24 h; inhibition, % at 12.5 µM; actives 0.83% (n = 330,000);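 active = mean inhibition across replicates of 60% or more, whatever share of single replicates reaches that level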
TROY NFkB inh – inhibitors of TROY-driven NF-kB signaling, primary screen, Q293 LMP1-TROYcd cells, NF-kB luciferase, uHTS; actives 0.98% (n = 360,000); inhibition, % at 10 µM; Q293 LMP1-TROYcd NF-kB luciferase reporter, 4 h;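 active = compounds whose plate-normalised and pattern-corrected inhibition of the luciferase reporter signal at the single screening dose is 50% or more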
* = called active by the depositor; x = no result given; ! = not confirmed by another sample. An excerpt weighted towards active compounds, which were near 3% of everything screened.

SMILES | MITF act | LGR2 antag | TWEAK-Fn14 inh | EBV LMP1 NFkB | MITF TRPM1 inh | TROY NFkB inh
C=C1C(=O)O[C@H]2C[C@H]1[C@@H](OC(C)=O)C/C(C)=C/CC/C(C)=C\CC[C@]2(C)O | -99 | x | 86* | 48* | 99* | 43
CC(Nc1nc(-c2ccc(F)cc2)cs1)c1nc2cc(Cl)c(Cl)cc2n1CCOCCO (stereo not given) | 0 | 1 | 51* | -8 | 3 | 17
Cc1nn(-c2ccccc2)c(C)c1C(=O)NCCc1ccc(Cl)cc1 | -9 | 0 | -5 | 5 | 10 | -7
O=C(c1ccc2c(c1)OCO2)N1CC[C@@H]2[C@H]1c1cc(-c3ccc(F)cc3)ccc1N[C@@H]2CO | x | -12 | x | x | x | x
CCC(CC)C(=O)OCC(=O)C1(O)CCC2C3CCC4=CC(=O)CCC4(C)C3C(O)CC21C (stereo not given) | 4 | 13 | 6 | -3 | -3 | 33
c1ccc(-c2nc(-c3ccco3)cs2)nc1 | 91* | x | 13 | -29 | -88 | -27
O=C(NC(=S)Nc1ccc(O)cc1)C1CCCC1 | 25 | -14 | 0 | -9 | -25 | -21
COC(=O)c1c(NC(=S)Nc2ccc(CC(=O)O)cc2)sc(C)c1C | 5 | -1 | 88* | 4 | -4 | -12
Cc1ccc(NC(=O)c2ccc(Nc3c([N+](=O)[O-])cc([N+](=O)[O-])cc3[N+](=O)[O-])cc2)cc1 | -3 | 85* | 94* | -3 | 9 | 66*
CC1C(=O)N(Cc2ccccc2F)c2ccccc2N1C(=O)c1c(F)cccc1F (stereo not given) | -17 | 28 | 32 | 4 | 15 | 30
C[C@H]1CN([C@@H](C)CO)S(=O)(=O)c2ccc(C#Cc3ccncc3)cc2O[C@H]1CN(C)C(=O)C1CCC1 | x | -2 | x | x | x | x
COc1ccc(C(=O)NCCn2cc(SCC(=O)Nc3nnc(C)s3)c3ccccc32)cc1 | 4 | -9 | 67* | 9 | -5 | 62*
C/C=C/c1cnc2c(c1)C(=O)N([C@H](C)CO)C[C@H](C)[C@H](CN(C)C(=O)C1CC1)O2 | x | 14 | x | x | x | x
COc1ccc(NC(=S)NC(NC(=O)/C=C/c2ccccc2)C(Cl)(Cl)Cl)cc1 (stereo not given) | -5 | x | 17 | 3 | 7 | 43
COC(=O)Cc1ccc(NC(=S)N2CCN(c3cc(Cl)ccc3C)CC2)cc1 | -11 | 8 | 56* | 18 | 12 | 36
CCNC(=O)CC1C(=O)N(CC)C(=S)N1NC(=O)c1cccnc1 (stereo not given) | 11 | 11 | -7 | 74* | -6 | 0
Cc1ccc(NC(=O)c2c3c(nc4ccccc24)CCC3)cc1S(=O)(=O)N(C)C | -26 | -8 | 71* | 7 | 30 | 48
CCNC(=O)[C@@H]1[C@@H](CO)[C@@H]2Cn3c(ccc(C4=CCCC4)c3=O)[C@@H]2N1C(=O)CC1CC1 | x | -24 | x | x | x | x
CCCNC(=O)N1C[C@H](C)[C@H](OC)CN(C)C(=O)c2cc(NC(=O)CCC)ccc2OC[C@H]1C | x | 2 | x | x | x | x
C[C@H]1CCCCO[C@H](CN(C)C(=O)Nc2ccc3c(c2)OCO3)[C@@H](C)CN([C@@H](C)CO)C(=O)c2cc(NS(=O)(=O)c3ccccc3)ccc2O1 | x | 0 | x | x | x | x
COc1ccc(CNc2ccc3c(c2)CCC3)cc1Br | x | x | 57* | -7 | -2 | 48
COC(=O)c1ccc(CNC(=O)c2ccc3c(c2)OCCO3)cc1 | 11 | 11 | 79* | -13 | -10 | -35
CCOc1ccc2[nH]c3ncccc3c(=O)c2c1 | 4 | -11 | 7 | -31 | -4 | -30
CCS(=O)(=O)N1CCC2(CC1)CN(Cc1ccc3c(c1)OCO3)[C@@H](CO)c1c2c2ccc(OC)cc2n1C | x | -14 | x | x | x | x
COc1ccccc1C(=O)NC(=S)Nc1cccnc1Cl | 38 | 84* | 95* | 28 | -38 | 78*
SMILES | MITF act | LGR2 antag | TWEAK-Fn14 inh | EBV LMP1 NFkB | MITF TRPM1 inh | TROY NFkB inh
CCCNC(=O)C[C@@H]1CC[C@H]2[C@@H](COC[C@H](O)CN2C(=O)Nc2cccc(Cl)c2)O1 | x | -8 | x | x | x | x
CCCn1c(C)cc(C(=O)COC(=O)c2ccc(Cl)c(S(=O)(=O)N3CCCC3)c2)c1C | x | x | -23 | -7 | -11 | 5
CCCCCCCCCCOC(=O)Cn1c(COc2ccc(OC)cc2)[n+](C)c2ccccc21 | -85 | x | 62* | -4 | 85* | 65*!
O=c1c2ccccc2ncn1-c1ccc2c(c1)OCCO2 | 42 | -36 | 51* | 0 | -40 | -4
Cc1ccc(NC2=C/C(=N/S(=O)(=O)c3cccs3)c3ccccc3C2=O)cc1 | -105 | x | 94* | 80* | 105* | 60*
NC1=C(Cl)C(=O)c2ccc(S(N)(=O)=O)cc2C1=O | -96 | 105* | 108* | 88* | 96* | 86*
Cn1nnnc1Sc1ncnc2scc(-c3ccsc3)c12 | -83 | 74* | 72* | 43* | 82* | 33
O=C1c2ccc([N+](=O)[O-])cc2C(=O)N1c1ccc(Cl)cn1 | 1 | -6 | -2 | -2 | -2 | -12
C[C@H](CO)N1C[C@H](C)[C@@H](CN(C)Cc2ccc(Oc3ccccc3)cc2)Oc2c(NC(=O)Nc3cccc4ccccc34)cccc2C1=O | x | -1 | x | x | x | x
